Bioassay records: PubChem, National Center for Advancing Translational Sciences (NCATS)
This excerpt belongs to a sample that is enriched for hits.
TDP1 cell noCPT: qHTS for Inhibitors of human tyrosyl-DNA phosphodiesterase 1 (TDP1): qHTS in cells in absence of CPT; DT40 Tdp1-/- hTDP1 cells, no CPT, ATP luminescence, 48 h; Potency, µM (doses to about 46.2 µM), for inactives: top-dose activity change, negative = growth inhibition, actives largely listed as inhibitors; 420,000 compounds, 15% hits; AID 686978, 2013; also: potency is read from the fitted curve at half-maximal effect; nearly all actives have a fitted effect of over 55% in size
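A cellular qHTS used chicken DT40 cells lacking endogenous Tdp1 but carrying stably transfected human TDP1. Compounds were applied without camptothecin, and cell growth kinetics were judged by ATP-dependent luminescence after ≥48 hr.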
TDP1 cell CPT: DT40-hTDP1 cell growth loss with CPT | Potency, µM (highest dose often 46.2 µM), for the others: at the highest dose activity change, negative = growth inhibition, actives largely listed as inhibitors | 420,000 compounds, 12% hits | chicken DT40 Tdp1-/-;hTDP1 cells + 20 nM CPT, ATP luminescence, 48 h; also: potency is read from the fitted curve at half-maximal effect; nearly all actives have a fitted effect of over 55% in size
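Chicken DT40 Tdp1-/- cells stably complemented with human TDP1 were seeded at 400 cells/well in medium containing 20 nM camptothecin, exposed to pin-transferred compounds, and grown at 37 °C for at least 48 hr. Viability was read as ATP luminescence.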
HT1080NT lethal: kills 2HG-producing HT-1080-NT fibrosarcoma cells | HT-1080-NT fibrosarcoma viability, CellTiter-Glo ATP luminescence, 48 h | Potency, µM (titrated, usually from 46.1 µM), without a hit: at the top dose activity, negative = less viability, actives largely listed as cytotoxic | 360,000 compounds, 1.6% hits | AID 686970;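 also: NT is the 2HG producing partner of a matched IDH1 knockdown line; potency is read from the fitted curve at half-maximal effect; 0% = DMSO-treated cells and -100% = media-only wells without cells; nearly all actives have a fitted effect of over 55% in size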
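Read-out is CellTiter-Glo luminescence after 10 minutes at room temperature, following 48 hours' compound treatment of HT-1080-NT cells (750 cells/well, RPMI, 5% FBS, 37 degrees C).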
12-LOX inh: inhibitors of human 12S-lipoxygenase ALOX12. P18054. purified 12hLO, xylenol orange hydroperoxide absorbance. Potency, µM (titrated, usually from 108 µM), for the others: top-dose activity change, negative = inhibition, most hits filed as inhibitors. 580,000 compounds, 1.1% hits. AID 1671190; also: potency is read from the fitted curve at half-maximal effect
Target sequence (P18054 whole entry, looked up): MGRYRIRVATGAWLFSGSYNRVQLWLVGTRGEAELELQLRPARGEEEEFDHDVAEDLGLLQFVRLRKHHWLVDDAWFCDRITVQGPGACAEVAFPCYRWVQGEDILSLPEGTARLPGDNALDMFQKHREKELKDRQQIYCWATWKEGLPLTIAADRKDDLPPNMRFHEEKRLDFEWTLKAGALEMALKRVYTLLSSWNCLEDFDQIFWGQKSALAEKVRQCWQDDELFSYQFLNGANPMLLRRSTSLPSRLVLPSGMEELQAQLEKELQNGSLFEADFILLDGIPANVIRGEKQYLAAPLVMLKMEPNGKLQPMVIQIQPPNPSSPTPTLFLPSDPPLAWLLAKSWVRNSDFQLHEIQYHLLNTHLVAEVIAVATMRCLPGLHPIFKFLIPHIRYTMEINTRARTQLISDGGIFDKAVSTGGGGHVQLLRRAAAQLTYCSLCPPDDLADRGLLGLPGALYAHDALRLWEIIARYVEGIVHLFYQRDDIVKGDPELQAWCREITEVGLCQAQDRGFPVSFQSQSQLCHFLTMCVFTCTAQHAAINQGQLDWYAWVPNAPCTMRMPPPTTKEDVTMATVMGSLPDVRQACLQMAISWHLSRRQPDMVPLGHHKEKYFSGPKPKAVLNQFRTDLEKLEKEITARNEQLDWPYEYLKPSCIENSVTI
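Purified human 12hLO at 150 nM in 25 mM Hepes, 0.01% Triton X-100, pH 7.0, preincubated 15 min at room temperature with compound. Reaction started with 40 uM arachidonic acid, 30 min at room temperature. Hydroperoxide measured by Fe-xylenol orange, 573/405 nm absorbance ratio.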
IL-1B inflam inh: inhibitors of inflammasome signaling (IL-1 beta secretion); THP-1 LPS/ATP IL-1B secretion, AlphaLISA, 16 h; hits give low values; activity change, % at 57.5 µM; 360,000 compounds, 4.7% hits; in the data active = activity change below about -50%; inconclusive = mostly about -30% to -49%
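Secreted IL-1B measured by AlphaLISA bead assay after 16 h compound exposure of THP-1 cells; compounds (final up to 57.5 uM) added 1 h before LPS (250 ng/mL) and ATP (1.25 mM) stimulation; lower signal means less secretion.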
HT1080 IDH1KD tx: HT-1080 IDH1 knockdown cell toxicity (counter line); HT-1080 IDH1 knockdown viability, ATP luminescence, 48 h; Potency, µM (highest dose often 46.1 µM), without a hit: at the top dose activity, negative = toxicity, actives largely listed as cytotoxic; 360,000 compounds, 2% hits;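 also: potency is read from the fitted curve at half-maximal effect; 0% = DMSO wells and -100% = cell-free medium wells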
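CellTiter-Glo luminescence after 48 h compound exposure at 37 degrees C of IDH1-knockdown HT-1080 cells in 5% FBS RPMI. %Activity scaled between DMSO wells and cell-free media wells, with curves fitted and assigned curve classes.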
Numbers without * were called inactive; u = inconclusive; x = no result given; [ ] = another dose, or the depositor's remark. Unless noted, calls follow the shape of the dose curve; as a rule, active = well fitted curve in the direction sought with a large enough effect; inconclusive = small, poorly fitted or top-dose-only effect, or another doubt; inactive = no such curve, though single readings can be large; an effect the other way counts as inactive or inconclusive. Unless noted, % is scaled to controls: 0 for no effect and ±100 for the full control effect.

SMILES	TDP1 cell noCPT	TDP1 cell CPT	HT1080NT lethal	12-LOX inh	IL-1B inflam inh	HT1080 IDH1KD tx
CCCCC1(C)Nc2ccccc2-c2nc3ccccc3n21 (stereo not drawn)	u	16.4µM*	-3.3%	0.9%	-7.6	-2.9%
COc1cccc(NC(=O)CCCN2C(=O)C3CC=CCC3C2=O)c1 (stereo not drawn)	4.5%	-1.8%	u	9.2%	1.6	10.3µM*
Cc1ccc(-n2nc(C)c3c(C)c(CCC(=O)NCc4ccco4)c(C)nc32)cc1	u	23.1µM*	-1.0%	14.3%[57.4 µM]	-21.6	-0.8%
CN(CC(=O)Nc1cccc(F)c1)Cc1ncc(-c2ccccc2)o1	x	x	x	19.2%	x	x
Cc1cc(Cl)ccc1NC(=O)CN(c1ccccc1F)S(=O)(=O)c1ccccc1	x	x	x	6.4%	x	x
COc1ccc(/C=C/C(=O)NC(=S)NNC(=O)c2cccnc2)cc1	u	u	-1.8%	-4.6%	30.9	-22.5%
Cc1cccc(C)c1-n1nnnc1C(c1ccccc1)N1CCN(C/C=C/c2ccccc2)CC1 (stereo not drawn)	16.4µM*	20.6µM*	u	-8.5%	21.6	u
C=CCOC(=O)C1=C(C)NC(C)=C(C(=O)OCC=C)C1/C=C/c1ccccc1	u	u	u	4.0%	-68.8*	18.4µM*
Nc1cccc(-n2nnnc2CN2CCOCC2)c1	16.4µM*	u	17.1%	-14.5%	-18.0	16.1%
Cc1ccc(-c2[nH]ncc2CN2C[C@@H](CO)[C@H](c3ccccn3)C2)cc1	x	x	x	-16.8%	x	x
O=C(c1ccccc1)N1CCSc2ccc(Cl)cc21	x	x	x	-2.0%	x	x
O=S(c1cc(Cl)cc(Cl)c1O)c1cc(Cl)cc(Cl)c1O	u	-6.3%	u	28.2µM*	-67.5*	u
Oc1ccccc1N=Cc1c(O)ccc2ccccc12	-17.3%	u	u	-13.5%	35.4	18.4µM*
NS(=O)(=O)c1ccc(N/N=C/c2cn(-c3ccccc3)nc2-c2ccccc2)c([N+](=O)[O-])c1	11.6µM*	4.11µM*	-9.0%	u	-78.0*	-13.6%
CN(C)C(=O)c1ccc(NC(=O)c2ccc3ccccc3n2)cc1	x	x	x	1.3%	x	x
COC(=O)N/N=C/c1cccc(OC(=O)c2ccc3c(c2)OCO3)c1	-28.8%	-13.4%	3.4%	u	-3.9	-2.2%
Cc1ccc2nc(-c3cccc(NC(=O)c4ccc(C#N)cc4F)c3)oc2c1	x	x	x	40.8%	x	x
CC(C)(C)S(=O)(=O)/C(C#N)=N/Nc1ccc(Cl)cc1	14.6µM*	u	u	u	-20.5	u
Cc1cc(NC(=O)c2ccc3c(c2)OCO3)ccc1NC(=O)c1ccccc1	u	u	-23.1%	8.6%	-18.0	u
C/C=C(\C)CN1CCN(c2cc(C)ccc2C)CC1	-14.3%	u	9.7%	u	21.2	-1.1%
CCCCn1nnnc1CSc1nnc(-c2cccnc2)n1-c1ccccc1C	x	x	x	-1.4%	x	x
CSc1ccc(CN2CCC(N3CCC(C(=O)NC4CC4)CC3)CC2)cc1	8.2µM*	20.6µM*	-5.0%	-1.3%	-28.2	-23.9%
CC1=C(C(=O)N(C(C)C)C(C)C)CC(CC(=O)NC(c2ccccc2)c2ccccc2)C(=O)N1Cc1ccc(C(C)(C)C)cc1 (stereo not drawn)	u	u	u	-3.9%	-59.4*	u
CCCNC(=O)c1cccc(S(=O)(=O)N2CC3(C)CC2CC(C)(C)C3)c1 (stereo not drawn)	u	u	-7.9%	-9.3%	1.8	-13.3%
CN(C)C(=O)c1ccc(-c2nccc(-n3ccnc3)n2)cc1	-11.1%	u	x	22.4µM*	x	x
SMILES	TDP1 cell noCPT	TDP1 cell CPT	HT1080NT lethal	12-LOX inh	IL-1B inflam inh	HT1080 IDH1KD tx
Cc1cc(Cl)cc(Cl)c1OCCOCCN(C)C	14.6µM*	u	-11.3%	-23.7%	0.0	-22.9%
Cc1ccc(C)c(N2CCN(C(=O)c3cc4c(=O)n(Cc5ccco5)ccc4nc3C)CC2)c1	16.4µM*	u	x	u	x	x
Cc1ccc(C)c(N2CCN(CC3CCCCC3)CC2)c1	u	u	-1.8%	4.47µM*	25.4	-6.6%
O=C(c1cncc(Br)c1)N1CCC(n2c(=O)[nH]c3ccccc32)CC1	x	x	x	6.4%	x	x
O=C(c1cc(C(F)(F)F)cc(C(F)(F)F)c1)N1CCC2(CC1)CN(c1ncccn1)C2	u	u	x	-7.0%[57.4 µM]	x	x
COc1ccc(C(C(=O)Nc2ccc(C(C)C)cc2)N(Cc2ccco2)C(=O)CC2NC(=O)NC2=O)cc1 (stereo not drawn)	u	u	-13.7%	u	-70.0*	-10.6%
O=C(NCCN1CCN(c2ccccc2)CC1)c1cccn2c(=O)c3cc(Cl)ccc3nc12	18.4µM*	u	13.0%	-16.8%	20.2	-3.9%
Cc1ccc(C(=O)Nc2ccc(NC(=O)c3cccs3)cc2)cc1[N+](=O)[O-]	-15.5%	u	25.6%	-4.2%	-24.4	7.4%
CN1C2C=C3C(C#N)=C(N)C(C#N)(C#N)C(c4ccc(Br)cc4)C3C1CC2 (stereo not drawn)	20.6µM*	u	-11.6%	u	-101.1*	-5.8%
Cc1cc(C(=O)NCCC(c2ccccc2)c2ccccc2)c(C)o1	u	18.4µM*	-10.5%	-26.2%	-11.2	-25.2%
N#Cc1cccc(OCC(=O)Nc2ccccc2)c1	x	x	x	55.0%	x	x
